# In PubChem BioAssay (NCI):
# Compounds without any hit were thinned out: in the full panel of roughly 79,000, 15% have a hit. Activity calls are given as the source filed them. Rule as the data show it: active = growth inhibition above about 70%; inactive = the rest.
# Assay: NCI Yeast Anticancer Drug Screen. Data for the sgs1 mgt1 strain (AID 161);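 also: 0% = growth of cultures given vehicle only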
# Details: S. cerevisiae sgs1 mgt1 strain, at 5.0 µM (retest, dose inferred, filed as 0.5), active compounds read high
# Procedure, shortened: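 Test agents were incubated with a DNA-repair-mutant yeast strain. Growth was then read and compared against vehicle-treated controls.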
row,SMILES,growth inhibition
1,CCCCCC(C1SC(=S)NC1=O)C1SC(=S)NC1=O (stereo not given),5% (inactive)
2,CC(C)C1=CC2=CC(=O)C3C(C)(C)CCCC3(C)C2=C(O)C1=O (stereo not given),98% (active)
3,CCOC(=O)C[n+]1c(C)sc2ccccc21,0% (inactive)
4,OCc1c(-c2cccc3ccccc23)sc(-c2cccc3ccccc23)c1CO,44% (inactive)
5,CC1=C(C#N)C(=O)OC1(C)C(CC(=O)c1ccccc1)c1ccccc1 (stereo not given),20% (inactive)
6,O=c1oc2c3ccc4ccccc4c3n(CCCN3CCCCC3)c2c2ccccc12,35% (inactive)
7,Cc1cc(NC(=S)SCc2ccc(F)cc2)ccc1Br,58% (inactive)
8,Cc1ccc(C2C(O)=C(c3ccccc3)Sc3ccc(C)cc32)cc1 (stereo not given),5% (inactive)
9,COC(=O)/C=C1/OC(c2ccccc2)=CC1=O,22% (inactive)
10,COc1ccccc1NC(=O)CC(=O)N1N=C(c2ccccc2)C(N=Nc2ccc(Cl)cc2)C1=O (stereo not given),25% (inactive)
11,CC(=O)NC1=C(Nc2ccc(-c3ccc(NC4=C(NC(C)=O)C(=O)c5ccccc5C4=O)cc3)cc2)C(=O)c2ccccc2C1=O,100% (active)
12,CCCCCCC(O)CCOC(C)=O (stereo not given),1% (inactive)
13,CCn1nc(-c2ccccc2)c2c1N(C)c1ccccc1-n1c(-c3ccccc3)nnc1-2,3% (inactive)
14,CC1(CCC(=O)O)c2ccc3ccccc3c2Oc2c1ccc1ccccc21,81% (active)
15,CCN1/C(=C\c2cc(C)nc(-c3ccccc3)[n+]2C)C=Cc2ccccc21,27% (inactive)
16,Cc1ccccc1N1C(=O)c2ccccc2C1=O,1% (inactive)
17,O=C(Oc1ccccc1)C1CCCCC1C(=O)Oc1ccccc1 (stereo not given),-3% (inactive)
18,Cc1cccc2c1C1c3c(C)cccc3C(O)CC1CC2O (stereo not given),-2% (inactive)
19,CC(C)c1cc2c(cc1O)C(O)C1(O)CCCC(C)(C)[C@H]1CC2 (stereo not given in full),-1% (inactive)
20,C/C=C/c1ccc(OCC(=O)O)c(OC)c1,8% (inactive)

row,SMILES,growth inhibition
1,Nc1ccc(S(=O)(=O)NCc2nccs2)cc1,2% (inactive)
2,N#CC(NNC(=O)c1ccccc1O)c1c(O)ccc2ccccc12 (stereo not given),-5% (inactive)
3,Oc1ccc(Cl)cc1Cc1cc(Cl)cc(Cc2cc(Cl)ccc2O)c1O,4% (inactive)
4,O=C1CN(CCN2CCOCC2)CC(=O)N2Cc3ccccc3CN12,27% (inactive)
5,CC1CCC(SC2CC(=O)CCC2=O)CC1 (stereo not given),21% (inactive)
6,Clc1ccc(OCC2CO2)c(Cl)c1 (stereo not given),40% (inactive)
7,CN=C(N)N/N=C(\C)c1ccc2c(ccc3ccccc32)c1,13% (inactive)
8,Cc1cc(O)c(/C=N/c2nc(-c3cccc([N+](=O)[O-])c3)cs2)c(=O)o1,52% (inactive)
9,COc1cccc2c1OC(c1ccc(Cl)cc1)C([N+](=O)[O-])=C2 (stereo not given),93% (active)
10,COc1ccc(C(=O)C2C(=O)C(=O)OC2C2OC(=O)C(=O)C2C(=O)c2ccc(OC)cc2)cc1 (stereo not given),0% (inactive)
11,CCCCCCCCCCCCCCCCOc1ccc(S(=O)(=O)N/N=c2/sc3ccc(S(=O)(=O)O)cc3n2C)cc1C(=O)O,0% (inactive)
12,O=C(Nc1ccc(F)cc1)N1CCCCC1,40% (inactive)
13,C[CH2][Sn]([CH2]C)([O]C(=O)c1cc(OC)c(OC)c(OC)c1)[O][Sn]([CH2]C)([CH2]C)[O]C(=O)c1cc(OC)c(OC)c(OC)c1,31% (inactive)
14,C/C(O)=C(/C=N/C(=S)Nc1ccc(S(N)(=O)=O)cc1)C(=O)Nc1ccccc1C,-5% (inactive)
15,CC(C)CC(N)C(=O)NNc1ccccc1 (stereo not given),30% (inactive)
16,CCC(C(c1ccc(Cl)cc1)c1ccc(Cl)c(Cl)c1)[N+](=O)[O-] (stereo not given),4% (inactive)
17,O=C(O)c1nc2cc(C(F)(F)F)ccc2nc1Nc1ccc(F)cc1,23% (inactive)
18,Nc1nc(-c2ccccn2)cc2cc(Cl)ccc12,95% (active)
19,CC1(c2ccccc2)NC(=O)N(CC(=O)N(c2ccccc2)c2ccccc2)C1=O (stereo not given),9% (inactive)
20,O/N=C(/Cc1ccccc1)c1ccc2c(c1)OCO2,-18% (inactive)
